# Measured values as given in PubChem BioAssay (Tox21).
# “And” between values parts separate entries of the source, which are not always exact repeats. Equal entries are not always repeated. Inconclusive results are not listed. A call without a number means that no potency is given here. The source made the active and inactive calls. Unless noted, the call rests on the fitted dose curve; in most records, active means well fitted curve in the direction sought with a large enough effect in the repeat runs; inconclusive means weak or mixed curves; inactive means no such curve, though single readings can be large; an effect the other way counts as inactive or inconclusive.
# Columns and labels:
# [1] = qHTS assay for small molecules that induce genotoxicity in human embryonic kidney cells expressing luciferase-tagged ATAD5 (AID 651632); further: nearly all actives have a fitted effect of over 15% in size; further: potency means the concentration at half of the fitted maximal effect
# In short: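 Cells were seeded at 2,000 per well, dosed with compound, and incubated 16 hr at 37C in 5% CO2. Luciferase activity was then quantified after a 30 min room-temperature incubation with Amplite.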
# [2] = qHTS assay for small molecule agonists of the p53 signaling pathway - cell viability (AID 651633; calls by dose curve; further: nearly all actives have a fitted effect of over 30% in size; further: potency means the concentration at half of the fitted maximal effect)
# In short: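 p53RE-bla cells, seeded at 4,000 per well and rested 5 h at 37 C/5% CO2, received compounds in DMSO for 16 h at 37 C. CellTiter-Glo was then added, and luminescence was read after 30 min at room temperature to gauge cytotoxicity.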
# [3] = qHTS assay for small molecules that induce genotoxicity in human embryonic kidney cells expressing luciferase-tagged ATAD5 - cell viability (AID 651634; calls by dose curve; further: nearly all actives have a fitted effect of over 25% in size; further: potency means the concentration at half of the fitted maximal effect)
# In short: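 Cells (HEK293T, luciferase-tagged ATAD5) are seeded at 2,000 per well, dosed with compound or DMSO vehicle, and incubated 15.5 hr at 37C and 5% CO2. CellTiter-Fluor is added for 30 min before fluorescence is measured.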
# [4] = qHTS assay for small molecule disruptors of the mitochondrial membrane potential - cell viability (AID 720634; calls by dose curve; further: nearly all actives have a fitted effect of over 20% in size; further: potency means the concentration at half of the fitted maximal effect)
# In short: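 Cytotoxicity was measured by ATP quantitation in HepG2 wells that had first been treated with compound for 1 hr and stained with m-MPI dye; CellTiter-Glo incubation was 30 min at room temperature.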
# [5] = qHTS assay for small molecule disruptors of the mitochondrial membrane potential (AID 720635); further: potency means the concentration at half of the fitted maximal effect
# In short: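 HepG2 cells (2,000/well) attached overnight at 37C, then took compound for 1 hr at 37C, 5% CO2. Mito-MPS dye was added for 30 min; fluorescence was read at 490/535 nm (monomers) and 540/590 nm (aggregates).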
# [6] = qHTS assay to test for compound auto fluorescence at 590 nm (red) in HepG2 cells (AID 720674)
# In short: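 Intrinsic compound fluorescence in the red window (Ex/Em 540/590 nm) is measured in attached HepG2 cells exposed for 1 hr, DMSO vehicle as baseline, benchmarked to Rose Bengal sodium.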
# [7] = qHTS assay to test for compound auto fluorescence at 535 nm (green) in HepG2 cells (AID 720675)
# [8] = qHTS assay to test for compound auto fluorescence at 460 nm (blue) in HEK293 cells (AID 720678)
# In short: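 HEK293 cells (2,000 per well, medium with 10% dialyzed FBS) attached for 4-5 hr at 37C, then received compound and stood overnight at 37C, 5% CO2. Blue fluorescence was read at Ex/Em 405/460 nm and expressed relative to triamterene.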
# [9] = qHTS assay to test for compound auto fluorescence at 590 nm (red) in HEK293 cells (AID 720679)
# In short: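 HEK293 cells (2,000/well, medium with 10% dialyzed FBS) attached for 4-5 hr at 37C, received 23 nL compound and were incubated overnight at 37C, 5% CO2. Red fluorescence was then read at 540/590nm Ex/Em, referenced to Rose Bengal sodium.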
Structure (SMILES),Potency [1],Potency [2],Potency [3],Potency [4],Potency [5],Potency [6],Potency [7],Potency [8],Potency [9]
CO/N=C(\C(=O)N[C@@H]1C(=O)N2C(C(=O)O)=CCS[C@H]12)c1csc(N)n1,inactive,inactive,inactive,inactive,inactive,inactive,inactive,inactive,inactive
Cc1c(O)cc2c(c1C)O[C@](C)(CCC[C@H](C)CCC[C@H](C)CCCC(C)C)CC2,inactive,inactive,inactive,inactive,inactive,inactive,inactive,inactive,inactive
Nc1ncnc2c1ncn2CCOCP(=O)(O)O,inactive,inactive,inactive,inactive,inactive,inactive,inactive,inactive,inactive
CC(CCc1ccc(O)cc1)NCC(O)c1ccc(O)cc1 (stereo unspecified),inactive,inactive,inactive,inactive,inactive,inactive,inactive,inactive,inactive
CC(=O)N[C@@H]([C@@H](O)[C@H](O)[C@H](O)CO)[C@@H](O)CC(=O)C(=O)O,inactive,inactive,inactive,inactive,inactive,inactive,inactive,inactive,inactive
COc1ccc(C[C@H](N)C(=O)N[C@H]2[C@@H](O)[C@H](n3cnc4c(N(C)C)ncnc43)O[C@@H]2CO)cc1,1.06 µM (active),5.96 µM (active),2.66 µM (active),inactive,,inactive,inactive,inactive,inactive
O=P(O)(O)OC[C@H]1O[C@](O)(COP(=O)(O)O)[C@@H](O)[C@@H]1O,inactive,inactive,inactive,inactive,inactive,inactive,,inactive,inactive
CC(=O)N[C@@H](CC(=O)N[C@@H](CCC(=O)O)C(=O)O)C(=O)O,inactive,inactive,inactive,inactive,inactive,inactive,,inactive,inactive
Cc1ccc(C2(O)CCN(CCCC(=O)c3ccc(F)cc3)CC2)cc1,inactive,inactive,inactive,inactive,inactive,inactive,inactive,inactive,inactive
CC(O)[C@@H]1NC(=O)[C@H](Cc2ccccc2)NC(=O)[C@H](C(C)O)NC(=O)[C@H](CCCCN)NC(=O)[C@H](Cc2c[nH]c3ccccc23)NC(=O)[C@H](Cc2ccccc2)NC(=O)[C@H](Cc2ccccc2)NC(=O)[C@H](CC(N)=O)NC(=O)[C@H](CCCCN)NC(=O)[C@@H](NC(=O)CNC(=O)[C@H](C)N)CSSC[C@@H](C(=O)O)NC(=O)[C@H](CO)NC1=O (stereo partly specified),inactive,inactive,inactive,inactive,inactive,inactive,,inactive,inactive
C=CCCCCCCCCC(=O)OC,inactive,inactive,inactive,inactive,inactive,inactive,inactive,inactive,inactive
COC(=O)CC[C@H](N)C(=O)O,inactive,inactive,inactive,inactive,,inactive,inactive,inactive,inactive
OC[C@H]1OC([S-])[C@H](O)[C@@H](O)[C@@H]1O.[Au+] (stereo partly specified),inactive,inactive,inactive,inactive,inactive,inactive,inactive,inactive,inactive
O=C(O)[C@@H](O)[C@H](O)[C@H](O)[C@@H](O)C(=O)O (tested in a mixture with another compound),inactive,inactive,inactive,inactive,inactive,inactive,inactive,inactive,inactive
O=C(O)[C@H]1/C(=C/CO)O[C@@H]2CC(=O)N21,inactive,inactive,inactive,inactive,inactive,inactive,inactive,inactive,inactive
O=C(Cn1c(=O)sc2ccc(Cl)cc21)N1CCN(CCO)CC1,inactive,inactive,inactive,inactive,inactive,inactive,inactive,inactive,inactive
CC(=O)Nc1c(I)c(C(=O)N[C@H]2C(O)O[C@H](CO)[C@@H](O)[C@@H]2O)c(I)c(N(C)C(C)=O)c1I (stereo partly specified),inactive,inactive,inactive,inactive,inactive,inactive,inactive,inactive,inactive
FC(F)(F)C(F)(F)C(F)(F)C(F)(F)C(F)(F)C(F)(F)F,inactive,inactive,inactive,inactive,inactive,inactive,inactive,inactive,inactive
CC(=O)O[C@H]1C(=O)[C@@]2(C)[C@H]([C@H](OC(=O)c3ccccc3)[C@]3(O)C[C@H](OC(=O)[C@H](O)[C@@H](NC(=O)c4ccccc4)c4ccccc4)C(C)=C1C3(C)C)[C@]1(OC(C)=O)CO[C@@H]1C[C@@H]2O,inactive,inactive,0.0188 µM (active),inactive,0.944 µM (active),inactive,inactive,inactive,inactive
CC(O)[C@H]1CC[C@H]2[C@@H]3CC[C@@H]4C[C@@H](O)CC[C@]4(C)[C@H]3CC[C@]12C (stereo partly specified),inactive,inactive,inactive,inactive,inactive,inactive,inactive,inactive,inactive

Structure (SMILES),Potency [1],Potency [2],Potency [3],Potency [4],Potency [5],Potency [6],Potency [7],Potency [8],Potency [9]
CC(Oc1ccccc1)C(=O)N[C@@H]1C(=O)N2[C@@H]1SC(C)(C)[C@@H]2C(=O)O (stereo partly specified),inactive,inactive,inactive,inactive,inactive,inactive,inactive,inactive,inactive
COC(F)(F)C(Cl)Cl,inactive,inactive,inactive,inactive,inactive,inactive,inactive,inactive,inactive
CCCCCCOc1ccc(C(=N)N(CCCC)CCCC)c2ccccc12,inactive,21.1 µM (active),23.7 µM (active),26.6 µM (active),8.41 µM (active),inactive,inactive,inactive,inactive
CC(C)(C)C1(O)CCN2CC3c4ccccc4CCc4cccc(c43)C2C1 (stereo unspecified),inactive,13.3 µM (active),inactive,inactive,,inactive,inactive,inactive,inactive
CC(C)(C)NCC(O)CSc1nc(-c2ccc(C(N)=O)s2)cs1 (stereo unspecified),inactive,inactive,inactive,inactive,13.3 µM (active),inactive,,inactive,inactive
COc1cc([C@@H]2c3cc4c(cc3C(O[C@@H]3O[C@@H]5CO[C@@H](C)O[C@H]5[C@H](O)[C@H]3O)C3COC(=O)[C@@H]32)OCO4)cc(OC)c1OP(=O)(O)O (stereo partly specified),2.66 µM (active) and 6.68 µM (active),inactive,inactive,inactive,inactive,inactive,inactive,inactive,inactive
CC1CS(=O)(=O)CCN1/N=C/c1ccc([N+](=O)[O-])o1 (stereo unspecified),inactive,inactive,inactive,inactive,inactive,inactive,inactive,inactive,inactive
COc1ccc(CC2c3cc(OC)c(OC)cc3CC[N+]2(C)CCC(=O)OCCCCCOC(=O)CC[N+]2(C)CCc3cc(OC)c(OC)cc3C2Cc2ccc(OC)c(OC)c2)cc1OC (stereo unspecified),inactive,inactive,inactive,inactive,inactive,inactive,inactive,inactive,inactive
C/C(=C(\CCOC(=O)c1ccccc1)SS/C(CCOC(=O)c1ccccc1)=C(/C)N(C=O)Cc1cnc(C)nc1N)N(C=O)Cc1cnc(C)nc1N,inactive,inactive,inactive,inactive,inactive,inactive,inactive,inactive,inactive
CC[C@H](C)[C@H]1O[C@]2(CC[C@@H]1C)C[C@@H]1C[C@@H](C/C=C(\C)[C@@H](O[C@H]3C[C@H](OC)[C@@H](O[C@H]4C[C@H](OC)[C@@H](O)[C@H](C)O4)[C@H](C)O3)[C@@H](C)/C=C/C=C3\CO[C@@H]4[C@H](O)C(C)=C[C@@H](C(=O)O1)[C@]34O)O2,inactive,4.22 µM (active),2.98 µM (active),inactive,7.5 µM (active),inactive,inactive,inactive,inactive
N[C@H](CC(=O)O)C(=O)O,inactive,inactive,inactive,inactive,inactive,inactive,inactive,inactive,inactive
O=C(NNCNNC(=O)c1ccncc1)c1ccncc1,inactive,inactive,inactive,inactive,,inactive,inactive,inactive,inactive
CC(C)N1CCN(c2ccc(OC[C@H]3CO[C@](Cn4cncn4)(c4ccc(Cl)cc4Cl)O3)cc2)CC1,inactive,11.4 µM (active),inactive,inactive,,inactive,inactive,inactive,inactive
O=C(O)CC/C=C\CC[C@@H]1[C@@H](N2CCCCC2)[C@@H](O)C[C@@H]1OCc1ccc(-c2ccccc2)cc1,inactive,inactive,inactive,inactive,,inactive,inactive,inactive,inactive
Cc1cc(C)c(NC(=O)C[C@H](CC(=O)O)c2cccc3ccccc23)c(C(=O)N2CCC3(CCCC3)CC2)c1,inactive,inactive,inactive,inactive,,inactive,inactive,inactive,inactive
CC[C@@H](C(=O)[C@@H](C)[C@@H](O)[C@H](C)[C@@H]1O[C@@H]([C@@H](CC)C(=O)O)CC[C@@H]1C)[C@H]1O[C@]2(C=C[C@@H](O)[C@]3(CC[C@@](C)([C@H]4CC[C@](O)(CC)[C@H](C)O4)O3)O2)[C@H](C)C[C@@H]1C,inactive,inactive,8.41 µM (active),inactive,,inactive,inactive,inactive,inactive
CC1C(=O)CC2C3(C)CCC2(C(C)C(=O)O)C(=O)C13 (stereo unspecified),inactive,inactive,inactive,inactive,,inactive,inactive,inactive,inactive
CCN(CC)CCOc1ccc2nc(N(C)C)sc2c1,inactive,inactive,inactive,inactive,,inactive,inactive,inactive,inactive
CO/N=C(\C(=O)N[C@@H]1C(=O)N2C(C(=O)O)=C(CSc3nnnn3C)CS[C@H]12)c1csc(N)n1,inactive,inactive,inactive,inactive,,inactive,inactive,inactive,inactive
